PubChem BioAssay (NCATS)
Results filed as inconclusive are left out. Entries that show only a call come without a potency. Activity calls are given as the source filed them. Calls follow the shape of the dose curve; as a rule, active = well fitted curve in the direction sought with a large enough effect; inconclusive = small, poorly fitted or top-dose-only effect, or another doubt; inactive = no such curve, though single readings can be large; an effect the other way counts as inactive or inconclusive. Non-standard residues stand in square brackets, D forms with d. Residues, ends and D or L forms follow the SMILES beside them. *: point of attachment. Sta = CC(C)C[C@H](N)[C@@H](O)CC(=O)O; Isovaleryl = CC(C)CC(=O)*

System: not listed separately
Experiment: qHTS of pediatric cancer cell lines to identify multiple opportunities for drug repurposing: Confirmatory screen for SK-N-SH cells (AID 1347129);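 also: cells exposed to compound for 48 h before viability read; nearly all actives have a fitted effect of over 60% in size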
Conditions: SK-N-SH neuroblastoma cell viability; series mostly up to 46.1 µM
Procedure, shortened: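 Viability after 48 h compound treatment at 37C, 500-1,000 cells/well, read as ATP luminescence with CellTiter-Glo. Primary screens used 11-point (MIPE, 0.78 nM-46 µM) or 8-point (NPC, 0.59 nM-46 µM) final concentrations; follow-up screens used 11-point dilutions.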
Potency is read from the fitted curve at half-maximal effect.

SMILES | Potency
CC(C)CC(=O)N[C@H](C(=O)N[C@H](C(=O)N[C@@H](CC(C)C)[C@@H](O)CC(=O)N[C@@H](C)C(=O)N[C@@H](CC(C)C)[C@@H](O)CC(=O)O)C(C)C)C(C)C (Isovaleryl-VV[Sta]A[Sta]-OH) | inactive
CCc1nc(N)nc(N)c1-c1ccc(Cl)cc1 | inactive
Cc1ccc(Nc2nccc(N(C)c3ccc4c(C)n(C)nc4c3)n2)cc1S(N)(=O)=O | 18.7 µM (active)

Biological target: N-terminal Xaa-Pro-Lys N-methyltransferase 1 (Homo sapiens) (UniProt Q9BV86)
Sequence (Q9BV86 whole entry, looked up): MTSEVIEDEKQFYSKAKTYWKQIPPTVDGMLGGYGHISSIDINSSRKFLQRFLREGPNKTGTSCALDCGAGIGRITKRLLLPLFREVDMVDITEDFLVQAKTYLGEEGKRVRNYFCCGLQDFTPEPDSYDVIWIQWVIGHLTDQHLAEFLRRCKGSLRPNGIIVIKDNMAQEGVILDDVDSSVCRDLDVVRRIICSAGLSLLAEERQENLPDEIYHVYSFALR
Experiment: qHTS Assay for Inhibitors of N-terminal methyltransferase 1 (NTMT1): LOPAC validation of the NTMT1 SAHH-coupled ThioGlo3 Assay (AID 1347143);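 also: SAH from peptide methylation measured as thiol fluorescence via SAHH coupling and ThioGlo3; nearly all actives have a fitted effect of over 70% in size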
Conditions: recombinant NTMT1, SAHH-coupled ThioGlo3 fluorescence; series mostly up to 114 µM
Procedure, shortened: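 Steps: dispense 125nM NTMT1; pin-transfer test compounds at several concentrations, with 1uM RCC1-6 peptide as control; incubate 1 min; start with reagent holding 100uM SAM, 10uM SAHH, 15uM ThioGlo3; read at 0 and 30 min.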

SMILES | Potency
O=C1NC(=O)C(c2ccccc2[N+](=O)[O-])=C1Nc1ccc(O)c(Cl)c1 | 28.2 µM (active)
Nc1nc(N)c(N=O)c(OCC2CCCCC2)n1 | inactive
C[C@@H](N)C1CCC(C(=O)Nc2ccncc2)CC1 (stereo partly specified) | inactive
Cc1cc(O)c2c(c1)C(=O)c1cc(O)cc(O)c1C2=O | 17.8 µM (active)
CC(=O)NC[C@H]1CN(c2ccc(N3CCOCC3)c(F)c2)C(=O)O1 | inactive
O=Nc1c(-c2c(O)[nH]c3cc(Br)ccc23)[nH]c2ccccc12 | 14.1 µM (active)
COc1cc2c(cc1OC)C1CC(=O)C(CC(C)C)CN1CC2 (stereo unspecified) | inactive
CNC[C@H](O)c1ccc(O)c(O)c1 | inactive
CC(C)c1ccc2c(c1)c(SC(C)(C)C)c(CC(C)(C)C(=O)O)n2Cc1ccc(Cl)cc1 | inactive
O=C(c1ccccc1)c1ccc2n1CCC2C(=O)O (stereo unspecified) | inactive
CC1(C)NC(=O)N(c2ccc([N+](=O)[O-])c(C(F)(F)F)c2)C1=O | inactive
C[C@@H](c1ncncc1F)[C@](O)(Cn1cncn1)c1ccc(F)cc1F | inactive
NNc1nncc2ccccc12 | 79.4 µM (active)
